Source: the OligoGym collection
Note: reference of the scale not given here.

The sequences below were run against HIP1R (assay: pooled miR-30 sensor sort-seq; sequence = guide strand). Conditions: shRNA.
For TAATCAAACATCTCCACAGTGA, the sensor-assay potency score (higher = more potent) was -0.629.
With TTTGTCAAGCTGGTGGTCCTGT the sensor-assay potency score (higher = more potent) was 0.332.
TTGGTCAGCAGCAGCTTGGTGT was tested, and the sensor-assay potency score (higher = more potent) was -0.763.
For TTGGTGGTTACACTTCGGGGGG, the sensor-assay potency score (higher = more potent) was -1.01.
Sequence ATGTTGTTGACATCGGTCCCAG has a sensor-assay potency score (higher = more potent) of -0.946.

These sequences were tested against HIST1H2BM in the same assay as above. Conditions: shRNA.
Work on TTGTTAATGGCCTTCTTGGAGC yielded a sensor-assay potency score (higher = more potent) of -1.15.
TAGCCTTGGAAGAGATGCCGGT gave a sensor-assay potency score (higher = more potent) of -0.26.
TACACAGAGTAGCTCTCCTTGC gave a sensor-assay potency score (higher = more potent) of -0.828.
ATACACAGAGTAGCTCTCCTTG showed a sensor-assay potency score (higher = more potent) of -0.936.
For TACACATACACAGAGTAGCTCT, the sensor-assay potency score (higher = more potent) was -0.419.
In the case of TTTGCGCTTCTTTCCATCCTTC, the sensor-assay potency score (higher = more potent) is reported as -0.136.
TTGTACACATACACAGAGTAGC showed a sensor-assay potency score (higher = more potent) of -0.844.
TAGCAGTAGGCGCACGGCCGTC showed a sensor-assay potency score (higher = more potent) of -1.42.
For TTCCATCCTTCTTCTGAGCCTT, the sensor-assay potency score (higher = more potent) was -0.589.
TTCTTTCCATCCTTCTTCTGAG showed a sensor-assay potency score (higher = more potent) of -0.665.
Work on TTAATGGCCTTCTTGGAGCCTT yielded a sensor-assay potency score (higher = more potent) of -0.535.
TCCATCCTTCTTCTGAGCCTTG showed a sensor-assay potency score (higher = more potent) of -1.16.

These sequences were tested against HIST1H2BN in the same assay as above. Conditions: shRNA.
Sequence TCACTGCCTTCTTGGAGCCTTT has a sensor-assay potency score (higher = more potent) of -1.34.
TTGTACACGTACACGGAGTAGC showed a sensor-assay potency score (higher = more potent) of -0.485.
Work on TTGCCGTCCTTCTTCTGGGCCT yielded a sensor-assay potency score (higher = more potent) of -0.777.
With TGGCCTTGGACGAGATACCGGT the sensor-assay potency score (higher = more potent) was -1.2.
TTGGACGAGATACCGGTGTCGG was tested, and the sensor-assay potency score (higher = more potent) was -1.16.
TCTTCTGGGCCTTTGTCACTGC was tested, and the sensor-assay potency score (higher = more potent) was -0.0714.
In the case of TACACGTACACGGAGTAGCTCT, the sensor-assay potency score (higher = more potent) is reported as -0.756.
For TTGGAGCCTTTCTTCGGGGCAG, the sensor-assay potency score (higher = more potent) was -0.909.
Sequence TCGAAGATGTCATTGACGAAGG has a sensor-assay potency score (higher = more potent) of -1.38.
TTTGTCACTGCCTTCTTGGAGC gave a sensor-assay potency score (higher = more potent) of -0.47.
For TTCTGGGCCTTTGTCACTGCCT, the sensor-assay potency score (higher = more potent) was -1.05.
With TTCTTGGAGCCTTTCTTCGGGG the sensor-assay potency score (higher = more potent) was -0.852.
TTCTTCTGGGCCTTTGTCACTG gave a sensor-assay potency score (higher = more potent) of -0.654.

The sequences below were run against HIST1H4A in the same assay as above. Conditions: shRNA.
TAGACCACGTCCATGGCAGTGA showed a sensor-assay potency score (higher = more potent) of -0.363.
Work on TCTCCTCGTAGATCAGACCAGA yielded a sensor-assay potency score (higher = more potent) of -0.957.
Work on ATAGGTGACAGCGTCACGGATC yielded a sensor-assay potency score (higher = more potent) of -0.773.
TATAGGTGACAGCGTCACGGAT showed a sensor-assay potency score (higher = more potent) of -1.01.
TTGTCACGCAACACCTTGCGGT gave a sensor-assay potency score (higher = more potent) of -0.404.
TGTCACGCAACACCTTGCGGTG showed a sensor-assay potency score (higher = more potent) of -1.69.
Sequence TCACGCAACACCTTGCGGTGGC has a sensor-assay potency score (higher = more potent) of 0.266.
Sequence TAGATCAGACCAGAGATCCGCT has a sensor-assay potency score (higher = more potent) of 0.162.
In the case of AAAAACACCTTGAGCACCCCGC, the sensor-assay potency score (higher = more potent) is reported as 0.101.
With TGACTGTCTTGCGCTTGGCGTG the sensor-assay potency score (higher = more potent) was -1.68.
